Results filed as inconclusive are left out. Entries that show only a call come without a potency. A number with no mark means an inactive call. Activity calls are given as the source filed them. The call rests on the fitted dose curve; in most records, active means well fitted curve in the direction sought with a large enough effect; inconclusive means small, poorly fitted or top-dose-only effect, or another doubt; inactive means no such curve, though single readings can be large; an effect the other way counts as inactive or inconclusive.
Tests used:
[1] = tested on: Zika virus NS2B-NS3 protease; test: Primary screen GU AMC qHTS for Zika virus inhibitors (AID 1347154); further: nearly all actives have a fitted effect of over 70% in size
In short: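 Fluorogenic AMC-substrate cleavage by noncovalent NS2B-NS3 protease complex (25 nM, pH 8.0 Tris buffer with Tween 20) followed for 15 minutes at room temperature (~20% conversion). Percent inhibition from ex340/em450 signal change, fitted by 4-parameter Hill equation.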

[2] = Primary qHTS for small molecule stabilizers of the endoplasmic reticulum resident proteome: Secreted ER Calcium Modulated Protein (SERCaMP) assay (AID 1508630)
In short: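 The SH-SY5Y reporter protocol was run at 3 concentrations up to 38.3 uM (primary) or 11 concentrations (follow-up): 16 h compound, 100 nM thapsigargin for 4 h, then extracellular luciferase luminescence.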

| Compound | activity change, negative = inhibition [1] | activity change, negative = inhibition [2] | Potency [1] | Potency [2] |
| --- | --- | --- | --- | --- |
| CCCCCCCCCCOCCC(=O)O | 12.5% [at 6.83 µM] | -6.7% [at 3.88 µM] | – | – |
| NC(CC(=O)Nc1ccc(Oc2cc(F)c(F)cc2Br)cc1)C(=O)O (stereo unspecified) | – | – | inactive | inactive |
| COc1c(O)cc2oc(-c3ccc(O)cc3)cc(=O)c2c1O | – | – | inactive | inactive |
| CC1=C(/C=C/C(=C/C=C/C(C)=C/C(=O)O)c2ccc(C)cc2)C(C)(C)CCC1 | – | – | inactive | inactive |
| CCCCC/C=C\CC1OC1CCCCCCCC(=O)O (stereo unspecified) | 6.59% [at 0.59 µM] | -29.7% [at 0.478 µM] | – | – |
| CCCCCCCCCC(=O)OCC(CO)OC(=O)CCCCCCCCC (stereo unspecified) | 1.45% [at 6.83 µM] | -13.4% [at 3.88 µM] | – | – |
| Oc1ccc(-c2c(-c3ccccc3)nn3c(C(F)(F)F)cc(C(F)(F)F)nc23)cc1 | – | – | inactive | inactive |
| NC(N)=NCCNS(=O)(=O)c1cccc2cnccc12 | – | – | inactive | inactive |
| NC(C(=O)O)C(CC(=O)O)c1ccc(Cl)cc1 (stereo unspecified) | – | – | inactive | inactive |
| CCCCC/C=C\C/C=C\CCCCCCCC(N)=O | 15% [at 6.83 µM] | -21% [at 3.88 µM] | – | – |
| CC/C=C\C/C=C\C/C=C\CCCCCCCCCCCC(=O)O | -2.15% [at 6.83 µM] | 10.3% [at 3.88 µM] | – | – |
| CC(=O)OCOC(c1ccc2ccccc2c1)P(=O)(OCOC(C)=O)OCOC(C)=O (stereo unspecified) | – | – | inactive | inactive |
| CCCCCCCCCCC/C=C\C/C=C\CCCC(=O)O | 7.9% [at 6.83 µM] | -21.5% [at 3.88 µM] | – | – |
| CSCC[C@H](NC(=O)[C@H](Cc1ccccc1)NC[C@@H](NC[C@@H](N)CS)C(C)C)C(=O)O | – | – | inactive | inactive |
| COc1c(O)c2c(=O)cc(OC)c3c4c(OC)cc(=O)c5c(O)c(OC)c(C[C@@H](C)OC(=O)c6ccccc6)c(c(c1C[C@@H](C)OC(=O)Oc1ccc(O)cc1)c23)c54 | 10.7% [at 4.99 µM] | 121% [at 3.88 µM] | – | – |
| CC(O)[C@@H](N)C(=O)O (stereo partly specified) | – | – | inactive | inactive |
| COC(=O)[C@@H](N)CSC/C=C(\C)CC/C=C(\C)CCC=C(C)C | – | – | inactive | inactive |
| Nc1ncc2[nH]cnc2n1 | – | – | inactive | inactive |
| C[C@H](CC[C@@H]1OC1(C)C)C1CC[C@H]2[C@@H]3CC=C4C[C@@H](O)CC[C@]4(C)[C@H]3CC[C@]12C (stereo partly specified) | – | – | inactive | inactive |
| N[C@H](C(=O)O)[C@H]1C[C@H]1C(=O)O | – | – | inactive | inactive |
| CC(C)C(N)C(=O)O (stereo unspecified) | – | – | inactive | inactive |
| Nc1ccnc2c1ncn2[C@@H]1O[C@H](CO)[C@@H](O)[C@H]1O | – | – | inactive | inactive |

| Compound | activity change, negative = inhibition [1] | activity change, negative = inhibition [2] | Potency [1] | Potency [2] |
| --- | --- | --- | --- | --- |
| Nc1ncnc2c1nc(Br)n2[C@@H]1O[C@H]2COP(=O)(O)O[C@@H]2[C@@H]1O | – | – | inactive | inactive |
| CCCCCCCCCC(=O)N[C@H](CN1CCOCC1)[C@H](O)c1ccccc1 | 6.71% [at 6.83 µM] | 9.26% [at 3.88 µM] | – | – |
| N[C@](CC1c2ccccc2Oc2ccccc21)(C(=O)O)[C@H]1C[C@@H]1C(=O)O | – | – | inactive | inactive |
| Nc1nc2c(ncn2[C@@H]2O[C@H](COP(=O)(O)OP(=O)(O)O)[C@@H](O)[C@H]2O)c(=O)[nH]1 | – | – | inactive | inactive |
| CCCC(=O)NCCc1c(I)[nH]c2ccc(OC)cc12 | – | – | inactive | inactive |
| CO[C@H]1C[C@@H]2CC[C@@H](C)[C@@](O)(O2)C(=O)C(=O)N2CCCC[C@H]2C(=O)O[C@H](C(C)C[C@H]2CC[C@@H](O)[C@H](OC)C2)CC(=O)[C@H](C)/C=C(\C)[C@@H](O)[C@@H](OC)C(=O)[C@H](C)C[C@H](C)/C=C/C=C/C=C/1C (stereo partly specified) | – | – | inactive | inactive |
| CC(C)[C@@H]1NC(=O)[C@H](Cc2ccccc2)NC(=O)[C@@H](CC(=O)O)NC(=O)CNC(=O)[C@H](CCCNC(=N)N)NC1=O | – | – | inactive | inactive |
| Cn1cnc2c(ncn2[C@@H]2O[C@H](CO)[C@@H](O)[C@H]2O)c1=N | – | – | inactive | inactive |
| COC(=O)/C=C/c1cccc(N(Cc2ccc(-c3ccc(N(C)C)cc3)cc2)C(=O)C2CCCCC2)c1 | – | – | inactive | inactive |
| CCCC(=O)Nc1nc2c(ncn2[C@@H]2O[C@H]3COP(=O)(O)O[C@@H]3[C@@H]2OC(=O)CCC)c(=O)[nH]1 | – | – | inactive | inactive |
| COC(=O)[C@H]1C2CC3c4[nH]c5ccccc5c4CCN3CC2CC[C@@H]1O (stereo partly specified) | – | – | inactive | inactive |
| Nc1c(S(=O)(=O)O)cc(Nc2cccc3ccccc23)c2c1C(=O)c1ccccc1C2=O | – | – | inactive | inactive |
| CCCCCCCCCCCCC/C=C/[C@@H](O)[C@H](CO)NC(C)=O | 16.6% [at 6.83 µM] | 1.43% [at 3.88 µM] | – | – |
| COC(=O)c1csc(C(=O)c2c[nH]c3ccccc23)n1 | – | – | inactive | inactive |
| Nc1ncnc2c1ncn2[C@@H]1O[C@H](COP(=O)(O)OP(=O)(O)OC[C@H]2OC(O)[C@H](O)[C@@H]2O)[C@@H](O)[C@H]1O (stereo partly specified) | – | – | inactive | inactive |
| N[C@H](CS)C(=O)O | – | – | inactive | inactive |
| CCCCC(C)(O)C/C=C/[C@H]1[C@H](O)CC(=O)[C@@H]1CCCCCCC(=O)O (stereo partly specified) | 14% [at 6.83 µM] | -15.4% [at 3.88 µM] | – | – |
| C[C@@](N)(C(=O)O)[C@@H]1C[C@@H]1C(=O)O | – | – | inactive | inactive |
| C[C@H](CCC(=O)O)C1CC[C@H]2C3CC[C@@H]4C[C@H](O)CC[C@]4(C)C3C[C@H](O)[C@]12C (stereo partly specified) | – | – | inactive | inactive |
| O=c1nc2ccccc2c2n1CC(CN1CCN(c3ccccc3)CC1)N2 (stereo unspecified) | – | – | inactive | inactive |
| O=[N+]([O-])c1ccc(CSc2ncnc3c2ncn3C2OC(CO)C(O)C2O)cc1 (stereo unspecified) | – | – | inactive | inactive |

Source: PubChem BioAssay (NCATS)
